Experiment [1] addresses Albumin (Bos taurus) (UniProt P02769). As to the kind of experiment: bovine serum albumin binders on microarray, profiling panel, artefact control for SMM control protein annotation, biochemical, small-molecule microarray, Alexa647 label, 635/667 nm fluorescence (AID 1118).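 Also: score merges 667 nm emission intensity and signal-to-noise per printed compound spot.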 The conditions noted are these: BSA-A647 binding, fluorescence 635 nm, higher = more signal.
A short description of experiment [2]: small-molecule microarray binders of probe aXIP, primary screen, biochemical, NeuroSMM set, 635/667 nm fluorescence (AID 1119).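 Also: probe is the protein aXip251-270 applied at 1 µg/mL to compound-printed slides; binding of probe to printed compounds measured as 667 nm fluorescence plus signal to noise.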 The conditions noted are these: higher = more signal, called active from +8 up or from −8 down.
Experiment [3] is described as follows: small-molecule binders of probe aNOTCH3, primary screen, biochemical, small-molecule microarray, 635/667 nm fluorescence (AID 1120).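 Also: probe is a biotin-tagged antibody raised against NOTCH3 rather than NOTCH3 protein; score merges spot fluorescence near 667 nm with spot signal to noise.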 The settings on record: higher = more signal.
The nature of experiment [4]: small-molecule binders of probe aNOTCH2, primary screen, biochemical, small-molecule microarray, 635/667 nm fluorescence (AID 1121).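 Also: score merges feature fluorescence read at 667 nm with its signal to noise.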 The settings on record: higher = more signal.
The target of experiment [5] is Carbonic anhydrase 2 (Homo sapiens) (UniProt P00918). As to the kind of experiment: CAII small-molecule binders, profiling panel, biochemical, small-molecule microarray, Alexa647-labelled CAII (AID 1122). The settings on record: CAII-A647 binding fluorescence, higher = more signal.
The nature of experiment [6]: COS7 lysate on small-molecule microarray, probe aHis, 635 nm (AID 1123).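 Also: z-score combines 667nm fluorescence intensity with signal-to-noise per printed compound spot.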 The conditions noted are these: COS7 cell lysate, fluorescence, higher = more signal.
Experiment [7] is described as follows: compound binding in COS7 lysate, probe aLAP1, primary screen, cell lysate, small-molecule microarray (AID 1124).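 Also: lysate comes from COS7 cells expressing LAP1 and is applied at 0.3 µg/mL; score merges spot fluorescence near 667 nm with signal-to-noise over triplicate slides.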 The settings on record: probe aLAP1, fluorescence, higher = more signal.
The subject of experiment [8] is Sam68 (KHDRBS1). Description: Sam68 small-molecule binders, primary screen, biochemical, small-molecule microarray, 635 nm fluorescence (AID 1125).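 Also: score merges 667 nm channel intensity with signal to noise over triplicate slides.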 The conditions noted are these: small-molecule microarray binding, higher = more signal.
In experiment [9] the test system is Chordin-like protein 2 (CHRDL2). Description: CHRDL2 small-molecule binders, primary screen, biochemical, small-molecule microarray, 635 nm fluorescence (AID 1126).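 Also: printed compound slides probed with Chrdl2 protein at 4 µg/mL for 1 h at 4 C; score merges 667 nm emission intensity with signal to noise over three replicate slides.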 The settings on record: small-molecule microarray binding, fluorescence 635 nm; higher = more signal.
Experiment [10] deals with Concanavalin-A (Canavalia ensiformis) (UniProt P02866). Description: ConA small-molecule binders, primary screen, artefact control for SMM control protein annotation, biochemical, small-molecule microarray, Alexa647 label, 635 nm (AID 1127).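 Also: z combines 667 nm emission intensity with signal-to-noise across three replicate slides.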 The conditions noted are these: ConA-A647 binding fluorescence, higher = more signal.
Sequence of Concanavalin-A (Canavalia ensiformis) (P02866 whole entry, looked up): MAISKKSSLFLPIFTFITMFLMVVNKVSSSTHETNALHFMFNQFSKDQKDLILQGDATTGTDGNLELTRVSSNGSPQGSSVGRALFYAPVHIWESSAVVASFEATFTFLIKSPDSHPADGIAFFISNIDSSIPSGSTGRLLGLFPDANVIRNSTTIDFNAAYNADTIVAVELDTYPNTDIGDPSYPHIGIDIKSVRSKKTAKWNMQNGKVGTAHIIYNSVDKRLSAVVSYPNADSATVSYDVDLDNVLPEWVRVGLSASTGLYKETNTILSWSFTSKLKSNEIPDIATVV
Experiment [11] can be described thus: anti-His antibody binders, primary screen, artefact control for SMM control protein annotation, biochemical, small-molecule microarray, 635 nm fluorescence (AID 1128).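 Also: score merges feature fluorescence with signal-to-noise for each printed compound spot.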 The settings on record: anti-His Alexa647 antibody binding, higher = more signal.
Experiment [12] deals with Human papillomavirus type 1a E7 protein (residues 1-88). As to the kind of experiment: HPV1a E7 small-molecule binders, primary screen, biochemical, small-molecule microarray, residues 1-88, 635 nm (AID 1129). The conditions noted are these: small-molecule microarray binding, fluorescence 635 nm; higher = more signal.
Experiment [13] deals with Focal adhesion kinase 1 (Homo sapiens) (UniProt Q05397). Description: small-molecule microarray binders of FAK, primary screen, biochemical, 635/667 nm fluorescence, BSA, DTT (AID 1130).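 Also: composite of spot emission at 667 nm and signal to noise over triplicate slides.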 The settings on record: PTK2 binding, 635 nm fluorescence, higher = more signal.
Sequence of Focal adhesion kinase 1 (Homo sapiens) (Q05397 whole entry, looked up): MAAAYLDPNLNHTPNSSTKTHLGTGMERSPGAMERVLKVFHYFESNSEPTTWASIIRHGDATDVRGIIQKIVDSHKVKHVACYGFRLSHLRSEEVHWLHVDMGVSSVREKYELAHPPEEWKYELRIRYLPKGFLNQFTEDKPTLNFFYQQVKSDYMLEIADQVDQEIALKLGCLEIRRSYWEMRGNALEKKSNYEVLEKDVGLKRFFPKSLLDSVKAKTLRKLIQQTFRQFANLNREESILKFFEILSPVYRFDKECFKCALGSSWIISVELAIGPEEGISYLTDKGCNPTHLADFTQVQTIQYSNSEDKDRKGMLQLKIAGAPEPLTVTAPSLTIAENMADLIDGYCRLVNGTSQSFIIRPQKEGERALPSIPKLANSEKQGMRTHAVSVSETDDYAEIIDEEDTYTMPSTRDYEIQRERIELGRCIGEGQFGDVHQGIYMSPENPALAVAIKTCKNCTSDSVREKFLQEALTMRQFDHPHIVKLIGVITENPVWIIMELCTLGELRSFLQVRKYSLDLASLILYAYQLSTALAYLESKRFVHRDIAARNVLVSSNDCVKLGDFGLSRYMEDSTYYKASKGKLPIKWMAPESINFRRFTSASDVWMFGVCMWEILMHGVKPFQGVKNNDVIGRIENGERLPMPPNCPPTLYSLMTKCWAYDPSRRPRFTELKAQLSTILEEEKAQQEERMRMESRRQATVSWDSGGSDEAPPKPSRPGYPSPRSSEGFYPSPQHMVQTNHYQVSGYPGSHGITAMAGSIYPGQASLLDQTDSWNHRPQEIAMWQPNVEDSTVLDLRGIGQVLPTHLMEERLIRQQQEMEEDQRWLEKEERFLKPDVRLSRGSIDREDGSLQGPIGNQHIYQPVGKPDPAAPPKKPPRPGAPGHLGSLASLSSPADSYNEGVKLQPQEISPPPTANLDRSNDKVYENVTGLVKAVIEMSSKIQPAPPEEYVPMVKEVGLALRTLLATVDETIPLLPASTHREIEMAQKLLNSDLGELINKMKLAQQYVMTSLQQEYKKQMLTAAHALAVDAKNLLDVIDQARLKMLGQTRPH
The test system of experiment [14] is Fibrinogen (Alexa647-labelled). Description: fibrinogen binders on compound microarrays, profiling panel, artefact control for SMM control-protein annotation, biochemical, small-molecule microarray, 635/667 nm fluorescence (AID 1131).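 Also: z-score merges 667 nm fluorescence with per-spot signal-to-noise over triplicate slides.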 The settings on record: fibrinogen-A647 binding fluorescence, higher = more signal.
Experiment [15] addresses Follistatin (Homo sapiens) (UniProt P19883). Description: follistatin binders on small-molecule microarrays, primary screen, biochemical, small-molecule microarray, 635/667 nm fluorescence (AID 1132). The settings on record: FST binding, 635 nm fluorescence, higher = more signal.
Experiment [16] deals with Fibroblast growth factor 2 (Homo sapiens) (UniProt P09038). As to the kind of experiment: FGF2 binders on small-molecule microarrays, primary screen, biochemical, small-molecule microarray, 635/667 nm fluorescence (AID 1133). The conditions noted are these: small-molecule microarray binding, FGF2, fluorescence 635/667; higher = more signal.
Sequence of Fibroblast growth factor 2 (Homo sapiens) (P09038 whole entry, looked up): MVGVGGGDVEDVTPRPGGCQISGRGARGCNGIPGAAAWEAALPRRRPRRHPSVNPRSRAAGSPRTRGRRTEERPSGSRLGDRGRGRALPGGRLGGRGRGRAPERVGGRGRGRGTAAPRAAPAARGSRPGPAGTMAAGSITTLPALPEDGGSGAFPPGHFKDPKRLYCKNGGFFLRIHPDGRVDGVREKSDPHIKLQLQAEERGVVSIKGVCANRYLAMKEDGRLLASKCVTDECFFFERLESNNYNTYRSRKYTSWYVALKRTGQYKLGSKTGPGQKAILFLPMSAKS
Experiment [17] is described as follows: mitochondrial membrane potential change in A549 cells, profiling panel, cell-based, JC-1 fluorescence, basal, 24 h, 100 nL (AID 1138).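 Also: A549 lung adenocarcinoma cells under basal conditions with no added stimulus; test concentration not given here.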 The settings on record: higher = more signal.
Experiment [18] relates to Lefty1. As to the kind of experiment: Lefty1 binders on small-molecule microarrays, primary screen, biochemical, small-molecule microarray, 635/667 nm fluorescence (AID 1139). The conditions noted are these: small-molecule microarray binding, fluorescence 635/667; higher = more signal.
The test system of experiment [19] is wheat germ agglutinin (Triticum aestivum), Alexa647-labelled. Description: wheat germ agglutinin binders on compound microarrays, profiling panel, artefact control for SMM control-protein annotation, biochemical, small-molecule microarray, 635/667 nm fluorescence (AID 1140).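 Also: score merges 667 nm feature emission with signal to noise over triplicate slides.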 The settings on record: WGA-A647 binding, 635 nm fluorescence, higher = more signal.
In experiment [20] the target is Luciferin 4-monooxygenase (Photinus pyralis) (UniProt P08659). Description: firefly luciferase enzyme inhibitors, primary screen, biochemical, luminescence, purified enzyme, 2006 set (AID 1141).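 Also: cell-free assay with purified firefly luciferase at 100 ng per well in PBS; test concentration not given here.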 The settings on record: SteadyGlo luminescence, 30 min, higher = more signal, called active from +8 up or from −8 down.
Sequence of Luciferin 4-monooxygenase (Photinus pyralis) (P08659 whole entry, looked up): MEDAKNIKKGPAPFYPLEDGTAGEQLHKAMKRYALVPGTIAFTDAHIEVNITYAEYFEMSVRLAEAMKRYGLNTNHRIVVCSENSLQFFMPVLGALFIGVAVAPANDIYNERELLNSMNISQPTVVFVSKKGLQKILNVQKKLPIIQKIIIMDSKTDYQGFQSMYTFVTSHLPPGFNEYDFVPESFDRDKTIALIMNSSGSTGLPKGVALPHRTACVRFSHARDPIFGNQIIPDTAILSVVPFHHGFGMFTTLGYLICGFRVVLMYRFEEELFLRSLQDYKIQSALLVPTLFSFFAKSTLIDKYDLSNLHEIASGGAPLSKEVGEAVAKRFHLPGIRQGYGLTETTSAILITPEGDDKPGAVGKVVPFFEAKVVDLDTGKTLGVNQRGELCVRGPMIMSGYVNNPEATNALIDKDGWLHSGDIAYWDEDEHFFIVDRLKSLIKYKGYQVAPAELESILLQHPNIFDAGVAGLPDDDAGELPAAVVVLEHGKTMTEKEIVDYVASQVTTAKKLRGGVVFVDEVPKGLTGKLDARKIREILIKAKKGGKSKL

Activity calls are given as the source filed them.

Sequence of Follistatin (Homo sapiens) (P19883 whole entry, looked up): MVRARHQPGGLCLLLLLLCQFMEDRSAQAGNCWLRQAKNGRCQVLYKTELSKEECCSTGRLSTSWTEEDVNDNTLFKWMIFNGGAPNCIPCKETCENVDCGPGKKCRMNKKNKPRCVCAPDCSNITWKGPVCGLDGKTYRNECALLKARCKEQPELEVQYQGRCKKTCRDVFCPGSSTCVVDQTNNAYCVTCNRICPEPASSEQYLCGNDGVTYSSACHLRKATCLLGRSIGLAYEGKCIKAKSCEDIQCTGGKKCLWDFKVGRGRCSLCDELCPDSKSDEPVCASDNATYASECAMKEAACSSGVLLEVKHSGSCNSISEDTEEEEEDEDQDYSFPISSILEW
Sequence of Albumin (Bos taurus) (P02769 whole entry, looked up): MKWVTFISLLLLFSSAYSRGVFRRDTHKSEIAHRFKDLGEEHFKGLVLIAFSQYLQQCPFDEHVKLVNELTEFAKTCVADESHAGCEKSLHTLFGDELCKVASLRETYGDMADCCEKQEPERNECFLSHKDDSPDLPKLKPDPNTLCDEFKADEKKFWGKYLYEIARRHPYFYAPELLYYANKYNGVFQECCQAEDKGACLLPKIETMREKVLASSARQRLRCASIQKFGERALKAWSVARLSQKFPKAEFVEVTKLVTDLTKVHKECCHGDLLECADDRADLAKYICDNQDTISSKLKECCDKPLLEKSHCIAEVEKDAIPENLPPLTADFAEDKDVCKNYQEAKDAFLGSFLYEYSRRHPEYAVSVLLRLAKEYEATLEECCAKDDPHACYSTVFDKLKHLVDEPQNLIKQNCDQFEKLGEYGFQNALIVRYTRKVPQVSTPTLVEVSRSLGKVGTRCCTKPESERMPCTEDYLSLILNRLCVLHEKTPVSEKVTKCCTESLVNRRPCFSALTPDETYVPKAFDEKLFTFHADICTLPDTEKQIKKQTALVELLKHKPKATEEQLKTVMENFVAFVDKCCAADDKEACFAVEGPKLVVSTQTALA

In the case of `O=C1CS(=O)(=O)C(c2cccc([N+](=O)[O-])c2)N1c1ccccc1` (stereo not given), the composite z-score in experiment [1] was 0.501; in experiment [3], 0.482; in experiment [4], 0.48; in experiment [5], 0.787; in experiment [6] it was 0.904; in [7], 0.85. Further, the composite z-score came out at 0.329 in experiment [8]; 0.527 in [9]; 0.353 in [10]; 1.67 in experiment [11]; 1.16 in experiment [12]; 0.596 in experiment [13]. In addition, the composite z-score was 0.522 in experiment [14]; 0.469 in experiment [15]; 0.698 in [16]; -0.269 in experiment [18]; 0.909 in [19]. The composite Z-score in experiment [2] was 1.11 (inactive). The values for the z-score in [17] and in [20] were 1.53 and -1.61 (inactive), respectively.

`COC(=O)[C@@]1(Cc2ccc(OC)cc2)[C@H]2c3cc(C(=O)N4CCCC4)n(CCc4c[nH]c5ccc(O)cc45)c3C[C@H]2CN1C(=O)c1ccccc1`: the composite z-score in experiment [1] stood at 0.863; in experiment [3] it was 0.298; in [4], 0.0409; in experiment [5], 0.774; in [6], 2.05; in experiment [7], 0.441. Also, the composite z-score in experiment [8] was 1.34; in experiment [9], -0.135; in experiment [10] it was 0.992; in experiment [11], 0.256; in experiment [12], 1.23; in experiment [13], 0.594. Moreover, the composite z-score in [14] amounted to 0.948; in experiment [15], 1.16; in [16] it was 0.0628; in experiment [18], 0.111; in experiment [19], 0.92. The composite Z-score in experiment [2] was 0.714 (inactive). For the same compound, the figures for the z-score in [17] and in experiment [20] were 0.623 and -1.31 (inactive), respectively.

Consider `COC(=O)[C@@]1(Cc2ccccc2)[C@H]2c3cc(C(=O)N4CCCC4)n(CCc4ccccn4)c3C[C@H]2CN1C(=O)c1ccccc1`, for which the composite z-score is 1.06 in [1]; 0.682 in experiment [3]; 0.133 in experiment [4]; 0.88 in experiment [5]; 3.46 in [6]; 0.589 in [7]. Also, the composite z-score in experiment [8] was 0.761; in [9] it was -0.607; in experiment [10], 0.606; in [11] it was -0.295; in experiment [12], 1.28; in [13], 1.34. In addition, the composite z-score is 1.01 in experiment [14]; 0.758 in experiment [15]; -0.28 in experiment [16]; 0.0814 in [18]; 1.16 in experiment [19]. The composite Z-score in experiment [2] is -1.17 (inactive). Besides, the results for the z-score in experiment [17] and in experiment [20] were -0.0942 and 2.38 (inactive), respectively.

Turning to `Cc1ccc(S[C@]2(C(=O)NC(C)C)CC(=O)N(Cc3cc(C(F)(F)F)cc(C(F)(F)F)c3)[C@@H]2c2ccc(CO)cc2)cc1`, the composite z-score in experiment [1] was -0.0844; in experiment [3], -0.384; in experiment [4] it was -0.126; in [5], 0.241; in [6] it was 0.596; in experiment [7], 0.293. Also, the composite z-score was -0.374 in experiment [8]; -1.19 in experiment [9]; -0.534 in experiment [10]; -0.254 in experiment [11]; -0.629 in experiment [12]; -0.734 in experiment [13]. In addition, the composite z-score in experiment [14] is -0.983; in experiment [15] it was -1.33; in [16], -0.977; in experiment [18], -0.67; in experiment [19], 0.0491. For the same compound, in experiment [2], the composite Z-score is -0.459 (inactive). In addition, the results for the z-score in experiment [17] and in [20] were 0.605 and -0.222 (inactive), respectively.

With `COCCOC(=O)N1C(=O)[C@@]2(c3cc(C#CC4=CCCCC4)ccc31)[C@H](c1ccccc1OCCO)N1[C@H](c3ccccc3)[C@H](c3ccccc3)OC(=O)[C@H]1[C@@H]2C(=O)N1CCN(c2ncccn2)CC1`, the composite z-score was 0.326 in experiment [1]; 0.212 in experiment [3]; -0.154 in [4]; 0.214 in experiment [5]; 0.634 in experiment [6]; 0.297 in [7]. Besides, the composite z-score in experiment [8] was 1.06; in experiment [9], 0.374; in experiment [10] it was 1.06; in experiment [11], 0.624; in [12], 1.15; in [13] it was 0.732. Also, the composite z-score in experiment [14] came to 0.635; in [15], 0.76; in experiment [16], 0.779; in [18] it was 0.772; in experiment [19], 0.343. For the same compound, the composite Z-score in experiment [2] is -0.17 (inactive). For the same compound, the z-score in experiment [17] is -1.05; in [20] it was -1.47 (inactive).

These data come from PubChem BioAssay.
